Results taken from PubChem BioAssay AID1863 (Southern Research Specialized Biocontainment Screening …, 2009).
Screen size: about 300,000 compounds; about 480 (0.16%) were called active.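 How the source made its calls: active means inhibition over 29.93%, a cutoff 3 SD above the screen mean, later confirmed by dose response; inconclusive means inhibition over 29.93% but no dose response follow-up; inactive means inhibition at most 29.93% or unconfirmed.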 Only a sample is shown. Entries with a potency or affinity are not part of this list.

assay: PhoP-dependent GFP reporter repression – Salmonella Typhimurium, primary screen (AID 1863);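 further: 0% = low Mg2+ inducing control and 100% = high Mg2+ repressing control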; conditions: S. Typhimurium PhoP-regulated promoter GFP reporter, 4 h; at 50 µM; hits give high values

Row | SMILES | inhibition
1 | COCc1c(C(=O)N/N=C/c2ccc(C)o2)nnn1-c1nonc1N | 4.95% (inactive)
2 | COc1cccc(CC(=O)Nc2nc(-c3cccnc3)cs2)c1 | -6.4% (inactive)
3 | Cc1ccc(N2C(=O)CC(NNc3nc4ccccc4s3)C2=O)cc1 (stereo unspecified) | 7.17% (inactive)
4 | Cc1cc(=O)[nH]c(-n2nc(C)cc2C)n1 | -11.6% (inactive)
5 | Cc1ccc(Nc2cc(C)nn2-c2nc(C)cc(C)n2)cc1 | 14.5% (inactive)
6 | Cc1ccc(S(=O)(=O)N2CCN(Cc3ccccc3)CC2)cc1 | -4.43% (inactive)
7 | Cc1cc(C)c2ccc(C(=O)O)nc2c1O | -7.66% (inactive)
8 | Cc1cc(C)c2ccc(NN)nc2c1O | 0% (inactive)
9 | CCn1c(C)nnc1SCC(=O)Nc1ccc(N2CCOCC2)cc1 | 10% (inactive)
10 | O=C(COc1ccccc1[N+](=O)[O-])N1CCC(Cc2ccccc2)CC1 | 4.09% (inactive)
11 | Cc1nnc(N/N=C/c2c[nH]c3ccccc23)[nH]c1=O | 7.38% (inactive)
12 | Cc1nnc(N/N=C/C(C)c2ccccc2)[nH]c1=O (stereo unspecified) | -2.09% (inactive)
13 | S=C(Nc1ccccc1Cl)N(Cc1ccccc1)Cc1cccnc1 | 4.33% (inactive)
14 | O=C(CSc1ccc(-c2ccccn2)nn1)N1CCc2ccccc21 | -3.41% (inactive)
15 | Cc1ccc(-c2csc(NC(=O)C[n+]3cc(-c4ccccc4)n4c3CCC4)n2)cc1 | -8.54% (inactive)
16 | O=C(C[n+]1cc(-c2ccc(F)cc2)n2c1CCC2)Nc1nc(-c2ccc(F)cc2)cs1 | 20.4% (inactive)
17 | O=C(C[n+]1cc(-c2ccccc2)n2c1CCC2)Nc1nc(-c2ccc(F)cc2)cs1 | 11.3% (inactive)
18 | Cc1ccc(NC(=O)C[n+]2cc(-c3ccc(C)cc3)n3c2CCC3)cc1 | -9.5% (inactive)
19 | Cc1ccc(NC(=O)C[n+]2cc(-c3ccccc3)n3c2CCC3)cc1 | -4.1% (inactive)
20 | Cc1ccc(-c2c[n+](CC(=O)Nc3nc(-c4ccccc4)cs3)c3n2CCC3)cc1 | -7.93% (inactive)
21 | O=C(c1cc2ccc([N+](=O)[O-])cc2oc1=O)N1CCOCC1 | -3.48% (inactive)

Row | SMILES | inhibition
22 | O=C(COc1ccc(S(=O)(=O)N2CCCCC2)cc1)Nc1ccccc1F | -6.38% (inactive)
23 | O=C(c1ccc(N2CCN(C3CC(=O)N(Cc4cccs4)C3=O)CC2)cc1)c1cccnc1 (stereo unspecified) | 4.02% (inactive)
24 | O=C(O)c1ccn2c(C(=O)c3ccccc3)c(-c3ccccc3)cc2c1 | -13.9% (inactive)
25 | C[C@H]1COc2c(N3CCN(C)CC3)c(F)cc3c(=O)c(C(=O)O)cn1c23 | -9.45% (inactive)
26 | Cc1cc(C)c(NC(=O)c2cc(S(=O)(=O)N3CCOCC3)ccc2F)c(C)c1 | -1.33% (inactive)
27 | CCn1cc(C(=O)NCC2CCCO2)c(=O)c2cc(F)c(N3CCN(C)CC3)cc21 (stereo unspecified) | 0.68% (inactive)
28 | CN1CCN(c2c(F)cc3c(=O)c(C(=O)O)cn(CCF)c3c2F)CC1 | -2.24% (inactive)
29 | C[C@H]1COc2c(C3(N)CC3)c(F)cc3c(=O)c(C(=O)O)cn1c23 | -7.84% (inactive)
30 | CCOc1ccc(C(=O)Nc2ccc(N3CCN(C)CC3)cc2)cc1 | -7.33% (inactive)
31 | CCOc1ccc(C(=O)Nc2ccc(S(=O)(=O)N3CCN(C)CC3)cc2)cc1 | 8.02% (inactive)
32 | Cc1cc(C)n(CC(=O)N2c3ccccc3Sc3ccc(C(F)(F)F)cc32)n1 | -5.1% (inactive)
33 | Cc1cc[n+](-c2[nH]c(=O)sc2/C=N/N=C(\[O-])CCn2c3ccccc3c3ccccc32)cc1 | 1.47% (inactive)
34 | Cn1c(=O)oc2cc(S(=O)(=O)NCCC(=O)N3CCc4ccccc4C3)ccc21 | -8.83% (inactive)
35 | COc1ccc(C(CNS(=O)(=O)c2ccc(F)cc2)N2CCN(C)CC2)cc1 (stereo unspecified) | 3.53% (inactive)
36 | NC(=O)COC(=O)C12CC3CC(CC(O)(C3)C1)C2 | 17.4% (inactive)
37 | CCOc1ccc(C(C)=O)cc1CSc1nc(C)cc(C)n1 | 4.1% (inactive)
38 | CC(=O)c1cccc(NC(=O)NC2CCCCC2)c1 | -2.42% (inactive)
39 | COCCn1c(-c2ccc(Cl)cc2)cnc1SCC(=O)NCCc1ccc(OC)c(OC)c1 | 12.7% (inactive)
40 | C=COCCn1c(-c2nonc2N)nc2ccccc21 | 18.4% (inactive)
41 | CCCOC(=O)C[N+](C)(C)CCOC1CC2CCC1(C)C2(C)C (stereo unspecified) | -23.2% (inactive)
42 | CCOC(=O)C[N+](C)(C)CCOC1CC2CCC1(C)C2(C)C (stereo unspecified) | 6.45% (inactive)

Row | SMILES | inhibition
43 | CC(C)CCOC(=O)C[N+](C)(C)CCOC1CC2CCC1(C)C2(C)C (stereo unspecified) | -2.94% (inactive)
44 | CCCCOC(=O)C[N+](C)(C)CCOC1CC2CCC1(C)C2(C)C (stereo unspecified) | -9.77% (inactive)
45 | CC(C)CCNC(=O)C1(c2cccs2)CCOCC1 | -3.36% (inactive)
46 | O=C(NCc1ccccn1)Nc1cccc(Cl)c1Cl | 7.04% (inactive)
47 | O=C1C=C(O)c2cccc(O)c2C1=O | 4.81% (inactive)
48 | O=C1C=C(O)c2c(O)cccc2C1=O | 5.73% (inactive)
49 | CC(=O)c1cccc(NC(=O)CCc2nnc3ccc(N4CCOCC4)nn23)c1 | 9.13% (inactive)
50 | O=c1c2ccccc2nc2c3ccccc3c(NCCN3CCOCC3)nn12 | -8.49% (inactive)
51 | Cc1ccc(-c2csc3nc4c5ccccc5c(NCCCN5CCOCC5)nn4c(=O)c23)cc1 | 2.89% (inactive)
52 | COc1cccc(/C=N/NC(=O)c2ccc(CN3c4cccc5cccc(c45)S3(=O)=O)cc2)c1 | -6.43% (inactive)
53 | Cc1cc(OCC(O)CNC(C)(C)C)ccc1Cl (stereo unspecified) | -6.41% (inactive)
54 | OC(CNCCc1ccc(Cl)cc1)COc1ccc2ccccc2c1 (stereo unspecified) | 7.14% (inactive)
55 | Cc1nc(N)nc(N/N=C/c2ccccc2)n1 | -5.41% (inactive)
56 | COCC(C)NS(=O)(=O)c1ccccc1 (stereo unspecified) | -1.07% (inactive)
57 | CC(=O)c1cccc(NC(=O)c2sc3nc4n(c(=O)c3c2C)CCCCC4)c1 | 11.4% (inactive)
58 | O=C(CN1CCCc2ccccc21)N/N=C/c1c(O)ccc2ccccc12 | 41.7% (inactive)
59 | O=C(CN1CCOCC1)N/N=C/c1c(O)ccc2ccccc12 | 3.4% (inactive)
60 | NC(=S)N/N=C/c1c(O)ccc2ccccc12 | -8.26% (inactive)
61 | Oc1ccc2ccccc2c1/C=N/Nc1ccccc1 | -2.22% (inactive)
